Assay outcomes from PubChem.
Most compounds without a hit are left out; they make up all but 3.3% or so of the library.
rCAG RNA binder: binds r(CAG) RNA repeats; r(CAG) RNA repeat, TO-PRO-1 dye displacement fluorescence; inhibition, % at 3 µM; 370,000 tested, 1.3% active; AID 651821;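 active = inhibition above the plate cutoff, the mean of all test compounds on that plate plus 3 SD, cut at about 35% in these data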;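 also: 0% = DMSO alone and 100% = 100 µM mitoxantrone as full dye displacement; higher means more dye released from RNA so lower well fluorescence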
NOD2-RIPK2 inh: inhibitors of human NOD2-RIPK2 interaction. 360,000 tested, 0.38% active. CHO BLA complementation NOD2-RIPK2, CCF4 ratio. inhibition, % at 4.98 µM. O43353; in the data active = inhibition above about 21%;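 also: 0% = vehicle only and 100% = reference blocker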
ABHD5-PLIN5 inh: ABHD5-PLIN5 protein interaction inhibition; inhibition, % at 4 µM; AID 602281; Split G. princeps luciferase complementation, luminescence, 4 h; Q00G26+Q8WTS1; 360,000 tested, 0.78% active;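 active = inhibition above the mean inhibition across every tested compound plus 3 SD, cut at about 22% in these data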;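 also: 0% = DMSO only wells and the 100% control is not disclosed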
TLR9-MyD88 block: blocks human TLR9 binding to MyD88. Q9NR96+Q99836. CHO BLA complementation TLR9-MyD88, CCF4 FRET ratio. inhibition, % at 4.98 µM. 340,000 tested, 0.21% active. AID 504734;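 active = inhibition above the mean over all tested compounds plus 3 SD, cut at about 21% in these data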;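 also: 0% = DMSO only wells and 100% = clavulanate BLA inhibitor control wells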
PRMT1 FP inh: PRMT1 (human) inhibition, primary screen. recombinant PRMT1, activity-based probe fluorescence polarization. inhibition, % at 2.79 µM. 370,000 tested, 1.3% active;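 active = inhibition above about 21% made by adding two undisclosed values, limit read from the data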
Target sequence (Q99873 whole entry, looked up): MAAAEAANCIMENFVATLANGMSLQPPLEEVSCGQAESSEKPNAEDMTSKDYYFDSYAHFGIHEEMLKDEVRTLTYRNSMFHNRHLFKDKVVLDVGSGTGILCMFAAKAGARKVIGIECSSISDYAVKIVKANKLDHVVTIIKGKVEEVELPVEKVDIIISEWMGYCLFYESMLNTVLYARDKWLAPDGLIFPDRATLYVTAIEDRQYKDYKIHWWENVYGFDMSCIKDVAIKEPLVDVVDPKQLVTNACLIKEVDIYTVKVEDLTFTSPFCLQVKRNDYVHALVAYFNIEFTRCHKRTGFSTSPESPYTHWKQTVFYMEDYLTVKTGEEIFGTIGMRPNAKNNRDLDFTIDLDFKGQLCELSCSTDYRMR
TLR4 MyD88 comp: blocks binding of human TLR4 to MyD88; O00206+Q99836; HeLa CL3-4 TLR4/MyD88 BLA complementation, FRET ratio; inhibition, % at 8.4 µM; 200,000 tested, 0.18% active; in the data active = inhibition above about 25%;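 also: 0% = vehicle and 100% = reference inhibitor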
rCAG bind conf: r(CAG) RNA repeat binding, confirmation; shares compounds with rCAG RNA binder; TO-PRO-1 dye displacement fluorescence; inhibition, % at 3 µM; 4,300 tested, 70% active; AID 652065;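 active = inhibition above a per-plate cutoff, the mean inhibition of sample wells plus 3 SD, cut at about 35% in these data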;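 also: loss of TO-PRO-1 fluorescence as compound displaces dye from 1x1 AA loop RNA; 0% = DMSO only wells and 100% = 100 µM mitoxantrone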
DNA CAG counter: disrupts DNA CAG TO-PRO-1 complex, flagging rCAG hits | inhibition, % at 3 µM | shares compounds with rCAG RNA binder | d(CAG) DNA oligo TO-PRO-1 dye displacement, fluorescence | 4,300 tested, 94% active | AID 652068;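 active = inhibition above its plate's cutoff, the mean test-well inhibition plus 3 SD, cut at about 4.8% in these data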;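 also: 0% = DNA dye mix with DMSO and 100% = 100 µM mitoxantrone; hits displace the dye from DNA and so lower well fluorescence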
* hit, by the source's call; x = no result shown.

SMILES	rCAG RNA binder	NOD2-RIPK2 inh	ABHD5-PLIN5 inh	TLR9-MyD88 block	PRMT1 FP inh	TLR4 MyD88 comp	rCAG bind conf	DNA CAG counter
CCOC(=O)c1c(-c2ccccc2)csc1NC(=O)CSc1nnc(C)s1	3.7	9.9	-2.5	-1.5	-1.8	3.0	x	x
Cc1cc(NS(=O)(=O)c2ccc(NC(=O)CSc3nnc(-c4ccco4)n3-c3ccc(Cl)cc3)cc2)nc(C)n1	45.9*	x	x	x	4.8	x	33.3	12.2*
Cc1ccc(S(=O)(=O)N2CCN(C(=O)C3CSC4(C)CCC(=O)N34)CC2)cc1C (stereo not given)	-1.9	-1.1	2.4	3.3	2.2	x	x	x
O=C(O)c1ccc(Cl)cc1NC(=O)C1CCN(S(=O)(=O)c2cccs2)CC1	38.9*	1.4	-7.4	-2.4	-1.3	x	41.0*	10.1*
N#CCCN(C(=O)COC(=O)c1cccc(S(=O)(=O)Nc2ccc([N+](=O)[O-])cc2)c1)c1ccccc1	77.1*	8.2	3.1	2.2	-3.9	2.5	77.0*	34.9*
CC(C)c1cc(NC(=O)CSc2nnc(-c3ccccc3F)n2C)on1	-3.0	-7.4	-1.8	-9.1	-1.1	-5.7	x	x
N=C1/C(=C\c2ccc(OC(=O)c3ccco3)cc2)C(=O)N=C2SC(N3CCCCC3)=NN12	40.0*	2.8	1.0	3.7	5.6	x	33.2	10.6*
CO[C@H]([C@H](C)/C=C/N(C)C=O)[C@@H](C)C(=O)CC[C@H](C)[C@H](O)[C@H](C)[C@H]1OC(=O)/C=C/C(C)=C/C[C@H](O)C[C@@H]2C=CC[C@@H](C[C@H](OC)[C@@]3(CO3)[C@@H](OC)C[C@@H](OC)[C@@H]1C)O2	x	x	x	x	-1.3	x	x	x
CC(C)CNC(=O)C1(C)CCCN1C(=O)c1cccnc1Oc1ccccc1 (stereo not given)	-0.6	-1.8	8.9	x	2.3	x	x	x
O=c1[nH][nH]c2cc(=O)n(-c3cccc(C(F)(F)F)c3)nc12	58.8*	-14.9	1.3	-0.2	8.2	2.3	48.3*	16.6*
CC1=Nc2ccccc2/C1=C/c1c(C)[nH]c2ccccc12	x	1.2	13.2	0.3	x	x	x	x
Cc1[nH]c2ccccc2c1CN1CCC(Cc2ccccc2)CC1	2.7	15.2	20.6	9.6	-2.1	-1.9	x	x
Cc1ccc(F)c(S(=O)(=O)NC(=O)C2(C)CCN2C(=O)C2(c3ccc(Cl)cc3)CCC2)c1 (stereo not given)	36.1*	-3.1	-4.6	x	0.1	x	62.6*	24.1*
O=C(NCCO)Nc1ccc2nc(-c3ccco3)c(-c3ccco3)nc2c1	x	x	x	x	x	2.6	x	x
Cc1ccc(N=C2NC(=O)/C(=C/c3cccn3C)S2)cc1	15.7	6.3	4.4	-2.3	5.4	x	x	x
Brc1ccc(N/N=C(/N=Nc2nn[nH]n2)c2ccccc2)cc1	95.3*	2.4	1.5	-6.6	2.3	8.7	92.1*	66.5*
CCN1C(=O)[C@@H]2[C@@H]3CN(S(=O)(=O)c4ccc(C)cc4)[C@@H](c4ccccc4)[C@@H]3C(=O)C[C@@H]2C1=O	5.2	11.8	-2.3	x	-3.1	x	x	x
Cc1ccc(F)c(S(=O)(=O)NC(=O)C2(C)CCN2C(=O)C2(c3ccc(Cl)cc3)CC2)c1 (stereo not given)	36.4*	0.3	0.2	x	5.6	x	34.7*	7.6*
S=c1[nH]nc(-c2c[nH]c3ccccc23)o1	-1.7	-9.2	0.9	8.7	8.6	x	x	x
Cc1noc(NS(=O)(=O)c2ccc(NC(=O)c3cc(S(=O)(=O)Nc4ccc(F)cc4)ccc3Cl)cc2)c1C	59.2*	-1.4	3.2	-9.1	2.2	x	51.5*	22.8*
NNc1nc(Nc2ccc([N+](=O)[O-])cc2)nc(N2CCCCCC2)n1	35.9*	3.5	-0.8	-7.1	2.3	x	28.8	16.3*
OCc1cccc(Nc2ncnc3sc4c(c23)CCCCC4)c1	-0.7	-3.8	-0.8	10.0	-4.6	x	x	x
COc1ccc([C@@H]2CC=C(C(=O)O)[C@H](c3ccccc3F)N2S(=O)(=O)c2ccccc2C)cc1	41.3*	-2.7	-0.1	-3.8	-0.9	x	40.6*	10.6*
COc1ccccc1N1CCN(C(=O)c2cc(-c3ccc(F)cc3)[nH]c2C)CC1	-0.1	7.9	4.0	6.2	2.9	x	x	x
COc1ccccc1NS(=O)(=O)c1cc(NC(=O)c2ccc(Cl)nc2)ccc1Cl	17.2	1.7	-0.7	5.9	-2.5	2.3	x	x
SMILES	rCAG RNA binder	NOD2-RIPK2 inh	ABHD5-PLIN5 inh	TLR9-MyD88 block	PRMT1 FP inh	TLR4 MyD88 comp	rCAG bind conf	DNA CAG counter
O=C(O)CSC(C(=O)Nc1ccc(Br)cc1)c1ccc(Cl)cc1 (stereo not given)	37.2*	1.3	0.3	0.0	-1.2	-8.8	24.1	5.4*
CCCCc1c(O)nc(SCC(=O)Nc2ccc(C)cc2)n(-c2ccc(OC)cc2)c1=O	4.8	4.7	-4.9	-5.0	9.0	x	x	x
CCOc1ccc(-n2c(O)c(/C=N/NC(=O)C3COc4ccccc4O3)c3ccccc3c2=O)cc1 (stereo not given)	76.2*	18.0	-2.3	7.9	1.9	-3.5	73.9*	36.8*
Cc1ccc(C2CC2C(=O)NNC(=S)Nc2cccc(Cl)c2)cc1 (stereo not given)	51.7*	-1.3	-27.6	-1.6	-4.7	-10.7	50.6*	18.9*
CC(C)(C)OC(=O)[C@H](Cc1ccccc1)NC(=O)c1nc[nH]c1C(=O)NCCCCCN	1.1	9.0	3.9	-3.6	-1.8	x	x	x
COc1cc(C)ccc1S(=O)(=O)NC(=O)C1(C)CCN1C(=O)C1(c2ccc(Cl)cc2)CCC1 (stereo not given)	42.0*	-5.8	-7.5	x	3.4	x	30.2	5.4*
COc1ccc(C(=O)Nc2ccc(S(=O)(=O)Nc3cnc4ccccc4n3)cc2)cc1	45.9*	-6.8	8.2	-1.2	0.7	x	27.7	5.7*
Cc1ccc(S(=O)(=O)NN2C(=O)/C(=C/c3ccccn3)SC2=S)cc1	44.6*	-6.7	-8.4	-3.8	2.0	-8.2	35.2*	8.5*
CCOc1ccc(-n2c(SCC(=O)Nc3ccc(S(=O)(=O)Nc4cc(C)nc(C)n4)cc3)nnc2-c2ccco2)cc1	40.4*	x	x	x	-3.8	x	39.7*	13.9*
C=CCO[C@H]1CN(C(=O)OC)[C@@H]2C[C@H]1Oc1ccccc12	-1.5	x	x	x	-0.1	x	x	x
O=C(Nc1ccc(Br)cc1)OC1CC2CC1[C@H]1CCCCN1C2 (stereo not given in full)	5.0	x	x	x	-2.6	x	x	x
O=C(NC1CCN(Cc2ccccc2)CC1)c1ccccc1NS(=O)(=O)c1ccc(F)c(F)c1	36.0*	-0.7	9.3	5.9	-1.0	x	20.7	2.7
Cc1cc(C)c(C(=O)/C=C/c2ccc3c(c2)OCO3)c(=O)[nH]1	-0.9	-6.4	1.7	-11.8	-4.4	0.0	x	x
